Assay results reported in PubChem BioAssay (NCATS).
Inconclusive results are not listed. Activity calls are given as the source filed them. Calls follow the shape of the dose curve; as a rule, active = well fitted curve in the direction sought with a large enough effect; inconclusive = small, poorly fitted or top-dose-only effect, or another doubt; inactive = no such curve, though single readings can be large; an effect the other way counts as inactive or inconclusive.

Legend:
[1] = system: Zika virus NS2B-NS3 protease (unlinked); assay: Optimization of GU AMC qHTS for Zika virus inhibitors: Unlinked NS2B-NS3 protease assay (AID 1347151);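 also: series mostly up to about 52 µM; 0% = no-inhibitor control and -100% = no-enzyme control; nearly all actives have a fitted effect of over 80% in size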
Method in brief: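 Noncovalent NS2B hydrophilic domain–NS3 protease complex (25 nM final) in 10 mM Tris-HCl pH 8.0, 0.01% Tween 20; AMC substrate, room temperature 15 min (~20% conversion); fluorescence change normalized, 4-parameter Hill fit.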

[2] = system: Zika virus NS2B-NS3 protease; assay: Primary screen GU AMC qHTS for Zika virus inhibitors (AID 1347154);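 also: 0% = no-inhibitor control and -100% = no-enzyme control; nearly all actives have a fitted effect of over 70% in size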
Method in brief: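 Unlinked Zika NS2B hydrophilic domain–NS3 protease complex at 25 nM in 10 mM Tris-HCl pH 8.0, 0.01% Tween 20, with an AMC peptide substrate. Fluorescence change (340/450 nm) over 15 min at room temperature, normalized to controls, fitted to 4-parameter Hill.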

[3] = target: Lysine-specific demethylase 5B (Homo sapiens) (UniProt Q9UGL1); assay: Optimization screen for KDM5B Histone Demethylases FDH coupled qHTS against the LOPAC library (AID 1347166); also: 0% is about no effect
Method in brief: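 KDM5BDeltaAP (200nM final) preincubated 10 min with compound, then 12.5uM H3K4Me3, 25uM a-ketoglutarate, ascorbate, Fe(II), NAD+ and FDH added; 50mM HEPES pH 7.5, 0.01% Tween-20. NADH fluorescence (340/450 nm) change over 30 min, room temperature.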

[4] = qHTS to identify inhibitors of the type 1 interferon - major histocompatibility complex class I in skeletal muscle: primary screen against the NCATS LOPAC collection (AID 1347405);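 also: lytic HiBiT luminescence reporting HLA-B protein level; % is scaled to controls: 0 for no effect and ±100 for the full control effect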
Method in brief: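 Immortalized human C25cl48 myoblasts with HiBiT knocked into endogenous HLA-B*08:01 were stimulated with 4.0 ng/ml IFN-beta and given compounds in a 7-point, 1:4.3 titration from 46 uM final; after 24 hrs, lytic HiBiT luminescence was read.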

[5] = qHTS to identify inhibitors of the type 1 interferon - major histocompatibility complex class I in skeletal muscle: primary screen against the NCATS Pharmaceutical Collection (AID 1347407);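 also: luminescence of HiBiT knocked into endogenous HLA-B as interferon-induced MHC class I level; % is scaled to controls: 0 for no effect and ±100 for the full control effect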
Method in brief: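 Immortalized human myoblasts (C25cl48) with HiBiT knocked into endogenous HLA-B*08:01 were stimulated with 4.0 ng/ml IFN-beta and treated with compounds ([…] top 46 uM) for 24 hrs at 37 C. HiBiT lytic luminescence read.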

[6] = qHTS for inhibitors of adenylyl cyclases using a fission yeast platform: a pilot screen against the NCATS LOPAC library (AID 1347410);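 also: plate controls were DMSO vehicle for no effect and DPI positive control for full effect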
Method in brief: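 S. pombe CHP2027 (AC9-GNAS-PDE4D2) carrying PKA-repressed fbp1-GFP, incubated 18 h at 30C in EMM with LOPAC compounds at up to 57 uM. GFP gain-of-signal read by laser scanning cytometry; DMSO negative control.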

[7] = target: Protein phosphatase 1D (Homo sapiens) (UniProt O15297); assay: RapidFire Mass Spectrometry qHTS Assay for Modulators of WT P53-Induced Phosphatase 1 (WIP1) (AID 1347424);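 also: amount of dephosphorylated VEPPL-S-QETFS peptide product formed by WIP1; series mostly up to about 63 µM; plate controls were DMSO wells for no effect and GSK830371 inhibitor control at 10 µM for full effect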
Method in brief: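 10 nM WIP1 preincubated with compounds 1 hr at room temperature in pH 7.5 Tris buffer with 30 mM MgCl2, 1 mM TCEP; 2 uM VEPPL-pS-QETFS phosphopeptide for 5 min, formic acid quench; dephosphorylated product quantified by RapidFire MS against labelled standard.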

[8] = target: Protein phosphatase 1D (Homo sapiens) (UniProt O15297); assay: Rhodamine-PBP qHTS Assay for Modulators of WT P53-Induced Phosphatase 1 (WIP1) (AID 1347425); also: % of control where 0% means no effect
Method in brief: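 WIP1 (5 nM final) was preincubated with compound for 1 hour at room temperature. It then dephosphorylated 10 uM VEPPL-pS-QETFS peptide in Tris-HCl pH 7.5 with 30 mM MgCl2. Released Pi was detected by 10 uM Rh-PBP fluorescence (ex 525/em 598 nm) read at 1-min intervals for 11 min, as delta f1 - f0.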

[9] = Validation qHTS assay for inhibitors of Activation Induced Cytidine Deaminase (AID): UDG Counterscreen signal (AID 1347427); also: 0% is about no effect
Method in brief: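 Counterscreen read of UDG activity (2 U/mL, 4/3x) in the FRET deamination format with AID (1 uM, 4/3x), DJC20/DJC23 substrates (250 nM, 4x), 4 h at room temperature. NaOH stop, fluorescence at 560 ex/665 em.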

[10] = target: Single-stranded DNA cytosine deaminase (Homo sapiens) (UniProt Q9GZX7); assay: Validation qHTS assay for inhibitors of Activation Induced Cytidine Deaminase (AID): AID signal (AID 1347429); also: % is scaled to controls: 0 for no effect and ±100 for the full control effect
Method in brief: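 AID and UDG were combined and compounds added at final up to 114 uM, then DJC20/DJC23 FRET substrate was added for 4 hr at room temperature. NaOH was then added for 30 min before fluorescence was read at 540/590 nm.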

[11] = qHTS to identify inhibitors of the type 1 interferon - major histocompatibility complex class I in skeletal muscle: primary screen against the NCATS Mechanism Interrogation Plate v5.0 (MIPE) Libary (AID 1347411);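 also: plate controls were vehicle for no effect and reference inhibitor for full effect; nearly all actives have a fitted effect of over 65% in size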
Method in brief: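 Immortalized human C25cl48 myoblasts with HiBit knocked into endogenous HLA-B*08:01 were stimulated with 4.0 ng/ml IFN-beta and exposed to compounds (11-point 1:3 titration, top 46 uM final) for 24 hrs at 37 C; HiBiT lytic luminescence measured.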

Sequence of Protein phosphatase 1D (Homo sapiens) (O15297 whole entry, looked up): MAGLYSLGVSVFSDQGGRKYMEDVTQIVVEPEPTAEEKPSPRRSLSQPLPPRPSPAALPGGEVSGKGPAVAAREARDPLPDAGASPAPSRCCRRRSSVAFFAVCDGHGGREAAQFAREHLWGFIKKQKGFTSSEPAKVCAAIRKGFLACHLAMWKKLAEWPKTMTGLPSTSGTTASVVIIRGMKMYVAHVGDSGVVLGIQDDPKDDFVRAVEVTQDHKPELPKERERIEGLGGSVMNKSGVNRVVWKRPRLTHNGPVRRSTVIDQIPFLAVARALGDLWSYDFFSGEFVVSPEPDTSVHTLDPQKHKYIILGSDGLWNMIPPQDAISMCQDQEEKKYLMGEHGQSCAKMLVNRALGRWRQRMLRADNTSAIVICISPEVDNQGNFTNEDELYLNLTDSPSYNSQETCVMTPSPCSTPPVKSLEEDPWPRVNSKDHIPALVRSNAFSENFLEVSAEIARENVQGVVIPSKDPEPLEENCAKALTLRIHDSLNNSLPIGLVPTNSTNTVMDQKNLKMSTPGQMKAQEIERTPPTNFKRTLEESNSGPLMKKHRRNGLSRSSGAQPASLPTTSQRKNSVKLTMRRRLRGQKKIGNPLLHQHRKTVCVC
Sequence of Single-stranded DNA cytosine deaminase (Homo sapiens) (Q9GZX7 whole entry, looked up): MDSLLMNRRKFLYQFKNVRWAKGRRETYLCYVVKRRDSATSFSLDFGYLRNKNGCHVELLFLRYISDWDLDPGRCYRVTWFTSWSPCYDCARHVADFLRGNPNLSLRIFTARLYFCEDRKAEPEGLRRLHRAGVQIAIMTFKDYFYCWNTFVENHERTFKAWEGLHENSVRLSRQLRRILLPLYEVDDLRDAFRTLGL
Sequence of Lysine-specific demethylase 5B (Homo sapiens) (Q9UGL1 whole entry, looked up): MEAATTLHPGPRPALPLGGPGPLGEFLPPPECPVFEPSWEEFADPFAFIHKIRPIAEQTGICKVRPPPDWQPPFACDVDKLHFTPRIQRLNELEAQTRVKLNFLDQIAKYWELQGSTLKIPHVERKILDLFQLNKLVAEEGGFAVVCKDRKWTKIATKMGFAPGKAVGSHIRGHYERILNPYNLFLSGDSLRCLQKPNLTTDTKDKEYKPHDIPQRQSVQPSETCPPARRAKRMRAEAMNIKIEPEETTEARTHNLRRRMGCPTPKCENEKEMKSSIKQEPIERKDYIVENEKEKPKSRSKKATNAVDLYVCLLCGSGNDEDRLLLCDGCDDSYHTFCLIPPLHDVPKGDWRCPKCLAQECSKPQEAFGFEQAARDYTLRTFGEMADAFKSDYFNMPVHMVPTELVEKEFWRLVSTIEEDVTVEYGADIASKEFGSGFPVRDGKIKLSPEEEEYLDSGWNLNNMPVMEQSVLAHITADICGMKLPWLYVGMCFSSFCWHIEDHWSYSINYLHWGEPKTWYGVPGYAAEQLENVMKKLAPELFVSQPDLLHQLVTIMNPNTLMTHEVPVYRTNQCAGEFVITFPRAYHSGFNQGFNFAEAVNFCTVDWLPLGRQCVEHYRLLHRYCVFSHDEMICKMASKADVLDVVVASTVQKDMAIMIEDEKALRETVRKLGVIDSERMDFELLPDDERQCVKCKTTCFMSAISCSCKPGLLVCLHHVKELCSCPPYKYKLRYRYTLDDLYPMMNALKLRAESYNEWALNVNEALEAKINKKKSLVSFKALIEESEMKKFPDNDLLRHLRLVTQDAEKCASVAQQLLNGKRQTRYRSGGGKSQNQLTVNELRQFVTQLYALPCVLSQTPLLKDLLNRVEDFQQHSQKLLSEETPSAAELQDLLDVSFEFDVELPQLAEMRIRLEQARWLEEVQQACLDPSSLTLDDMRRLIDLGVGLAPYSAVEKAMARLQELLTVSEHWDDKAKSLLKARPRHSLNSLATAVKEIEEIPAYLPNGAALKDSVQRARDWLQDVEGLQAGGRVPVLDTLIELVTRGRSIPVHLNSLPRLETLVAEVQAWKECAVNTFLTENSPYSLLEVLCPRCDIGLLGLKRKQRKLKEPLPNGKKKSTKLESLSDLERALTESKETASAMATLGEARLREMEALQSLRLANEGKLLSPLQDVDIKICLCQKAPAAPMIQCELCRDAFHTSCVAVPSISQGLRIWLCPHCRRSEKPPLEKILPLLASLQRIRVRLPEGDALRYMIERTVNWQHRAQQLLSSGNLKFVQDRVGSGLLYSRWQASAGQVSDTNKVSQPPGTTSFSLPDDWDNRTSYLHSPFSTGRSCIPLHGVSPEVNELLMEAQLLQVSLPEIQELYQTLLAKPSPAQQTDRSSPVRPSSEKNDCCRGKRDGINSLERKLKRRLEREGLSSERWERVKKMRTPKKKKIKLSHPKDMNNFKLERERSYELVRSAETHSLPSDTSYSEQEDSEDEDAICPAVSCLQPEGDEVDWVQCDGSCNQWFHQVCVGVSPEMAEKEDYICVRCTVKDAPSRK

NCCCNCCSP(=O)(O)O
inactive: Potency [1] | activity change, negative = inhibition [2] -3.39% [at 6.83 µM] | Potency [3] | Potency [4] | activity change, negative = inhibition [5] 3.17% [at 9.18 µM] | outcome [6] | activity change, negative = inhibition [7] 0.628% [at 12.6 µM] | activity change, negative = inhibition [8] 1.47% [at 11.5 µM] | outcome [9] | Potency [10]

Cc1scc2c1N(C(=O)CN1CCN(C)CC1)c1ccccc1NC2=O
inactive: Potency [1] | outcome [2] | Potency [3] | Potency [4] | Potency [5] | outcome [6] | Potency [7] | outcome [8] | outcome [9] | Potency [10]

O=C(O)CCCCCCCC(=O)O
inactive: Potency [1] | outcome [2] | Potency [3] | Potency [4] | Potency [5] | outcome [6] | Potency [7] | outcome [8] | outcome [9] | Potency [10]

CCN(CC)CC(=O)Nc1c(C)cccc1C
inactive: Potency [1] | outcome [2] | Potency [3] | Potency [4] | Potency [5] | outcome [6] | Potency [7] | outcome [8] | outcome [9] | Potency [10]

CC(C)NCC(O)c1cc(O)cc(O)c1 (stereo not given)
inactive: Potency [1] | outcome [2] | Potency [3] | Potency [4] | Potency [5] | outcome [6] | Potency [7] | outcome [8] | outcome [9] | Potency [10]

CCN(CC)CCNC(=O)c1cc(S(C)(=O)=O)ccc1OC
inactive: Potency [1] | outcome [2] | Potency [3] | Potency [4] | Potency [5] | outcome [6] | Potency [7] | outcome [8] | outcome [9] | Potency [10]

NC(=O)c1ncn([C@@H]2O[C@H](CO)[C@@H](O)[C@H]2O)c1O
inactive: Potency [1] | outcome [2] | Potency [3] | Potency [4] | Potency [5] | outcome [6] | Potency [11] | Potency [7] | outcome [8] | outcome [9] | Potency [10]

CN1CCN(C2=Nc3ccccc3Oc3ccc(Cl)cc32)CC1
inactive: Potency [1] | outcome [2] | Potency [3] | Potency [4] | Potency [5] | outcome [6] | Potency [7] | outcome [8] | outcome [9] | Potency [10]

CN(C)CCCN1c2ccccc2Sc2ccccc21
inactive: Potency [1] | outcome [2] | Potency [3] | Potency [4] | Potency [5] | outcome [6] | Potency [7] | outcome [8] | outcome [9] | Potency [10]

CC(=O)OC(C)C[N+](C)(C)C (stereo not given)
inactive: Potency [1] | outcome [2] | Potency [3] | Potency [4] | Potency [5] | outcome [6] | Potency [7] | outcome [8] | outcome [9] | Potency [10]

CNCCC(Oc1ccccc1OC)c1ccccc1 (stereo not given)
inactive: Potency [1] | outcome [2] | Potency [3] | Potency [4] | Potency [5] | outcome [6] | Potency [7] | outcome [8] | outcome [9] | Potency [10]

CCN(CC)CCNC(=O)c1ccc(NC(C)=O)cc1
inactive: Potency [1] | outcome [2] | Potency [3] | Potency [4] | Potency [5] | outcome [6] | Potency [7] | outcome [8] | outcome [9] | Potency [10]

C[C@]12CCC(=O)C=C1CC[C@@H]1[C@@H]2CC[C@@]2(C)[C@H]1CC[C@]2(O)C(=O)CO
inactive: Potency [1] | outcome [2] | Potency [3] | Potency [4] | Potency [5] | outcome [6] | Potency [7] | outcome [8] | outcome [9] | Potency [10]

O=C(O)CN(CCOCCOCCN(CC(=O)O)CC(=O)O)CC(=O)O
inactive: Potency [1] | activity change, negative = inhibition [2] -0.967% [at 0.59 µM] | Potency [3] | Potency [4] | activity change, negative = inhibition [5] 1.04% [at 0.727 µM] | outcome [6] | activity change, negative = inhibition [7] 15.2% [at 0.505 µM] | activity change, negative = inhibition [8] -3.01% [at 0.575 µM] | outcome [9] | Potency [10]

CCCCCN(CCCCC)C(=O)C(CCC(=O)O)NC(=O)c1ccc(Cl)c(Cl)c1 (stereo not given)
inactive: Potency [1] | outcome [2] | Potency [3] | Potency [4] | Potency [5] | outcome [6] | Potency [7] | outcome [9] | Potency [10]

O=C(O)CN(CCN(CC(=O)O)CC(=O)O)CCN(CC(=O)O)CC(=O)O
inactive: Potency [1] | outcome [2] | Potency [3] | Potency [4] | Potency [5] | outcome [6] | Potency [7] | outcome [8] | outcome [9] | Potency [10]

O=C(CCCN1CCC(O)(c2cccc(C(F)(F)F)c2)CC1)c1ccc(F)cc1
inactive: Potency [1] | outcome [2] | Potency [3] | Potency [4] | Potency [5] | outcome [6] | Potency [7] | outcome [8] | outcome [9] | Potency [10]

CCNC(=O)N1CCN(CCCC(c2ccc(F)cc2)c2ccc(F)cc2)CC1
inactive: Potency [1] | outcome [2] | Potency [3] | Potency [4] | Potency [5] | outcome [6] | Potency [7] | outcome [9] | Potency [10]

CN(C)CCCN1c2ccccc2Sc2ccc(C(F)(F)F)cc21
inactive: Potency [1] | outcome [2] | Potency [3] | Potency [5] | outcome [6] | Potency [7] | outcome [9] | Potency [10]

CCCCNc1ccc(C(=O)OCCN(C)C)cc1
inactive: Potency [1] | outcome [2] | Potency [3] | Potency [4] | Potency [5] | outcome [6] | Potency [7] | outcome [8] | outcome [9] | Potency [10]

Nc1c2c(nc3ccccc13)CCCC2O (stereo not given)
inactive: Potency [1] | outcome [2] | Potency [3] | Potency [4] | Potency [5] | outcome [6] | Potency [7] | outcome [9] | Potency [10]

CO[C@@]1(NC(=O)CSCC#N)C(=O)N2C(C(=O)O)=C(CSc3nnnn3C)CS[C@@H]21
inactive: Potency [1] | outcome [2] | Potency [3] | Potency [4] | Potency [5] | outcome [6] | Potency [7] | outcome [9] | Potency [10]
